High-throughput results from PubChem BioAssay.
Sfp PPTase inh: qHTS Assay for Inhibitors of Bacillus subtilis Sfp phosphopantetheinyl transferase (PPTase). 4'-phosphopantetheinyl transferase ffp (Bacillus subtilis), Q9F4F7. Biochemical Sfp PPTase activity, qHTS. Potency, µM, inactives show largest response in the series, negative = inhibition, actives largely listed as inhibitors. 310,000 tested, 3.5% active;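 note: the enzyme is Sfp with the accession as filed and its product quenches rhodamine fluorescence; 0% = enzyme reaction without inhibitor and -100% = no enzyme wells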
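Fluorescence-quenching assay: 15 nM Sfp-PPTase preincubated 15 min at room temperature with compound, then 5 uM rhodamine-CoA and 12.5 uM BHQ-2-labelled YbbR peptide added. Fluorescence (ex 525/em 598 nm) read at start and after 30 min; difference gives rate.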
JMJD2A Tudor inh: qHTS Assay for Inhibitors of JMJD2A-Tudor Domain; Lysine-specific demethylase 4A (Homo sapiens), O75164; AlphaScreen JMJD2A-Tudor / H3K4me3 peptide binding; Potency, µM (top dose mostly 114 µM), for inactives: top-dose activity change, negative = inhibition, actives largely listed as inhibitors; 390,000 tested, 4.4% active; AID 504339, 2011; note: % is set by controls: 0 for no effect and ±100 for the full control effect; nearly all actives have a fitted effect of over 50% in size
G9a inh: qHTS Assay for Inhibitors of Histone Lysine Methyltransferase G9a; 350,000 tested, 8.8% active; Histone-lysine N-methyltransferase EHMT2 (Homo sapiens), Q96KQ7; G9a H3K9 monomethylation, AlphaScreen, 2 h; Potency, µM (top dose mostly 102 µM), without a hit: at the highest dose activity, negative = inhibition, usual class: inhibitors; note: % is set by controls: 0 for no effect and ±100 for the full control effect; nearly all actives have a fitted effect of over 75% in size
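Methyltransferase reactions run at room temperature for 2 h (20 nM enzyme, 500 nM biotin-H3K9 peptide, 20 uM SAM) after a 15 min compound preincubation; product detected by AlphaScreen beads and anti-H3K9me1 antibody.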
BAZ2B inh: qHTS Assay for Inhibitors of BAZ2B; 360,000 tested, 4.4% active; Bromodomain adjacent to zinc finger domain protein 2B (Homo sapiens), Q9UIF8; AlphaScreen BAZ2B-H3K14Ac peptide displacement; Potency, µM (doses to about 114 µM), inactives show top-dose activity change, negative = inhibition, usual class: inhibitors; note: % is set by controls: 0 for no effect and ±100 for the full control effect; nearly all actives have a fitted effect of over 60% in size
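BAZ2B 50 nM plus b-H3(5-23)K14Ac 50 nM, PBS pH 7.4/0.01% Tween-20, 30 min RT; compound added (max 110 uM), 30 min RT; streptavidin donor/Ni-chelate acceptor beads 10 ug/mL final, 20 min dark; AlphaScreen read.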
HP1b binding inh: HTS for Inhibitors of HP1-beta Chromodomain Interactions with Methylated Histone Tails; Chromobox protein homolog 1 (Homo sapiens), P83916; AlphaScreen HP1-beta / biotin-H3K9me3 peptide binding; Potency, µM (doses to about 114 µM), without a hit: top-dose activity change, negative = inhibition, usual class: inhibitors; 390,000 tested, 0.56% active; AID 540317, 2011; note: nearly all actives have a fitted effect of over 70% in size
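HP1-beta protein (50 nM final) preincubated 30 min at room temperature with biotinylated H3(1-18)K9me3 peptide (50 nM) in PBS pH 7.4, 0.01% Tween-20, then compound added for 30 min. AlphaScreen streptavidin donor/nickel chelate acceptor beads (10 ug/mL final), 30 min dark, luminescence read.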
PLK1 PBD block: qHTS for Inhibitors of PLK1-PDB (polo-like kinase 1 - polo-box domain): Primary Screen; Serine/threonine-protein kinase PLK1 (Homo sapiens), P53350; Plk1 PBD binding of FITC phosphopeptide, fluorescence polarization; Potency, µM, inactives show max response, negative = inhibition, hits mostly inhibitors; 360,000 tested, 2.8% active; AID 720504, 2013; note: series mostly up to about 57 µM; % is set by controls: 0 for no effect and ±100 for the full control effect; nearly all actives have a fitted effect of over 65% in size
* marks the source's active call; other numbers are inactive results; ? = inconclusive; . = no result given; [ ] = dose if it differs, or a comment. This is a sample that favours compounds with a hit; in the whole collection about 12% have one here. Calls come from the whole dose curve; as a rule, active = well fitted curve in the direction sought with a large enough effect; inconclusive = small, poorly fitted or top-dose-only effect, or another doubt; inactive = no such curve, though single readings can be large; an effect the other way counts as inactive or inconclusive. Potency is the fitted concentration of half-maximal effect.

SMILES	Sfp PPTase inh	JMJD2A Tudor inh	G9a inh	BAZ2B inh	HP1b binding inh	PLK1 PBD block
O=c1c2ccccc2c(=O)n(-c2ccccc2)n1CCCCBr	.	13%	.	.	43%	-5%
CCn1c2ccccc2c2cc(N)ccc21	-22%	?	5.6µM*	-32%	?	-17%
O=C(CSc1nnc(C2CC2)n1Cc1ccccc1)N1CCN(S(=O)(=O)c2ccccc2)CC1	-5%	-12%	-6%[59 µM]	0%	24%	-6%
CC(C)(C)SCCNS(=O)(=O)c1ccc(C#N)cc1	16%	-14%	-2%	0%	-2%	0%
Cc1cccc(C(=O)OCC(=O)c2ccc(CC(=O)N3CCOCC3)s2)c1C	.	?	2%[2.33 µM]	50µM*	-12%	-11%
CCCCN(C(=O)c1ccc(-c2ccc(Cl)cc2)o1)c1c(N)n(CCCC)c(=O)[nH]c1=O	.	-31%	20%[12.7 µM]	-5%	19%	-20%
COc1cc(/C=C/C(=O)Nc2cc(C(F)(F)F)ccc2Cl)cc(OC)c1OC	11%	0%[11.4 µM]	34%[12.7 µM]	-2%	-1%	27µM*
Cc1cc(C)c(OCCCON2C(=O)CCC2=O)c(Br)c1	11%	-4%	1%[12.7 µM]	5%	51%	-11%
COc1ccc(OC)c(-c2noc(N3CCN(c4cccc(C(F)(F)F)c4)CC3)n2)c1	.	-5%	5%[59 µM]	1%	23%	.
CC(=O)Nc1cccc(NC(=O)C2C3C=CC(C3)C2C(=O)O)c1 (stereo not drawn)	-51%	-2%	8%	-7%	43%	5%
Cc1sc(NC(=O)c2cc(-c3ccc(Cl)cc3)nc3ccccc23)c(C(N)=O)c1C	?	-14%	13µM*	2%	?	13µM*
CC1CCN(C(=S)NC(=O)c2cccc([N+](=O)[O-])c2)CC1	11%	-28%	71µM*	-25%	24%	-7%
O=C(/C=C/c1ccccc1)CCN1CCCCC1	.	-13%	.	.	12%[57 µM]	6.7µM*
Cc1sc(NC(=O)c2ccco2)c(C(=O)c2ccc(Cl)cc2)c1C	40µM*	?	22µM*	?	?	?
CCC(C(=O)NC1CCCC1)n1c(C2CC2)nc2ccccc21 (stereo not drawn)	.	.	.	.	.	-4%
O=C(c1ccncc1)N1CCC[C@@]2(CCN(c3ccncc3)C2)C1	22%	.	2%[12.7 µM]	.	.	.
O=C1C(=O)N(c2ccccn2)C(c2ccc(F)cc2)/C1=C(/O)c1ccc(Br)cc1 (stereo not drawn)	18%	-16%	14%[0.501 µM]	-1%	17%	-13%
Cc1onc(-c2ccccc2)c1C(=O)NCc1ccco1	?	-11%	50µM*	8%	22%	-12%
COc1ccc(S(=O)(=O)n2oc(=O)cc2-c2ccccc2)cc1OC	-25%	35µM*	?	56µM*	4%	?
CCCOc1ccc(C2C(C(=O)/C=C/c3ccco3)=C(O)C(=O)N2CCN2CCOCC2)cc1OC (stereo not drawn)	45µM*	?	45µM*	.	3%	-15%
COc1cccc(NC(=O)CN(C)S(=O)(=O)c2cccs2)c1	.	-16%	-8%[59 µM]	0%	5%	.
OC(CN1CCCCC1)Cn1c2ccccc2c2cc(Br)ccc21 (stereo not drawn)	-9%	-20%	-9%	-5%	44%	-16%
COc1ccc(-c2n[nH]c(=S)n2Cc2ccccc2)cc1	-18%	25µM*	.	-10%	4%	-18%
CN(CCC1CCCCO1)C(=O)CCc1nnc(Cc2c[nH]c3ccccc23)o1 (stereo not drawn)	6%	-8%	79µM*	-15%	35%	5%
CN(C)c1ccc(/C=N/n2c(C3CCCCC3)n[nH]c2=S)cc1	-20%	40µM*	10µM*	?	?	-26%
SMILES	Sfp PPTase inh	JMJD2A Tudor inh	G9a inh	BAZ2B inh	HP1b binding inh	PLK1 PBD block
COc1ccc(OC)c(NC(=O)Cn2cc(C(=O)c3ccc(Cl)cc3)c(=O)c3cc(OC)ccc32)c1	.	-20%	3%[59 µM]	-4%	18%	.
CCN(CC(=O)NC1CCS(=O)(=O)C1)S(=O)(=O)c1ccc(Cl)c(C(F)(F)F)c1 (stereo not drawn)	.	2%	-41%	-1%	7%	-20%
NS(=O)(=O)c1ccc(NCc2ccccc2OCc2ccc(F)cc2)cc1	-7%	-28%	?	56µM*	7%	0%
COCc1cccc(C(=O)NC(c2ccccc2)c2ccccc2)c1	15%	12%	27%	1%	16%	-2%
COc1cc(/C=C2\SC(=O)N(c3ccccc3Cl)C2=O)cc([N+](=O)[O-])c1O	-22%	35µM*	11µM*	25µM*	?	?
Cc1noc(C)c1C(=O)Nc1ccc(Cl)cc1C(F)(F)F	-6%	-14%	2%	8%	27%	-3%
CCS(=O)(=O)N1CC(=O)N(c2ccc(Cl)cc2C)C(C)(C(=O)NC2CCCCC2)C1 (stereo not drawn)	.	0%	-3%[59 µM]	5%	53%	.
CSc1nc(=O)[nH]c2nc[nH]c12	.	-5%[57.1 µM]	.	.	11%[57 µM]	.
Cc1ccc(C2=NN(C(=O)CCl)C(c3ccco3)C2)o1 (stereo not drawn)	7%	-18%	40µM*	-23%	?	-8%
O=C(O)c1cc(S(=O)(=O)O)cc(Nc2c3ccccc3nc3ccccc23)c1O	?	?	18µM*	?	?	-8%
Cc1ccc(S(=O)(=O)ON2C(=O)c3ccccc3C2=O)c(C)c1	10µM*	50µM*	7.9µM*	13%	45µM*	7.5µM*
C=C1c2cc(C)ccc2NC(=O)N1c1ccccc1	-9%	-8%	32µM*	0%	14%	-3%
